Compounds with a hit are over-represented: about 7.4% of the library has one in this group of screens.
SMN2 splice enh – qHTS Assay for Enhancers of SMN2 Splice Variant Expression; Potency, µM (highest dose often 46.1 µM), usual class: activators; AID 1458, 2008; 210,000 tested, 2.8% active; HEK293 SMN2-luciferase splicing reporter, luminescence, 30-36 h; further: nearly all actives have a fitted effect of over 55% in size
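HEK293 cells carry an SMN2 […]–luciferase reporter in which exon 7 inclusion puts luciferase in frame. Cells were plated 10-12 h before compound addition, then incubated 30-36 h at 37C. ONE-Glo luminescence was read; sodium butyrate at 4.5 mM final served as control.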
Rab9 prom act – qHTS Assay for Rab9 Promoter Activators. Huh7 Rab9 promoter-luciferase reporter, luminescence, 24 h. Potency, µM (highest dose often 9.22 µM), hits mostly activators. 320,000 tested, 2.8% active. AID 485297, 2010; further: nearly all actives have a fitted effect of over 60% in size
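Quantitative HTS format; Huh7 Rab9-luciferase reporter cells (1500/well) receive compound 2 h post-plating, incubate 24 h at 37 °C, then get luciferase reagent for 10 min before luminescence reading.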
ELG1 genotoxic – qHTS screen for small molecules that induce genotoxicity in human embryonic kidney (HEK293T) cells expressing luciferase-tagged ELG1 | HEK293T ELG1-luciferase reporter, luminescence, 16 h | Potency, µM (top dose mostly 46 µM), actives largely listed as activators | 330,000 tested, 1.3% active | AID 504466, 2011; further: nearly all actives have a fitted effect of over 60% in size
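Screening used a luciferase reporter fused to human ELG1 in HEK293T cells. Luminescence was read on a CCD plate imager after 16 hr exposure and 30 min ONE-Glo incubation.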
NPC1 prom act – qHTS Assay for NPC1 Promoter Activators. Huh7 NPC1 promoter luciferase reporter, 24 h. Potency, µM (titrated, usually from 9.22 µM), actives largely listed as activators. 320,000 tested, 2.4% active. AID 485313, 2010; further: nearly all actives have a fitted effect of over 60% in size
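Readout is luciferase luminescence, reflecting NPC1 promoter activation in stably transfected Huh7 cells after 24 h compound exposure at 37 °C in reduced-serum medium with 10% FBS.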
FLuc counter – qHTS profiling assay for firefly luciferase inhibitor/activator using purifed enzyme and Km concentrations of substrates (counterscreen for miR-21 project); Luciferin 4-monooxygenase (Photinus pyralis), P08659; purified FLuc, Km substrates, luminescence inhibition; Potency, µM (series often up to 57.5 µM), most hits filed as inhibitors; 360,000 tested, 6.9% active; AID 588342, 2011; further: nearly all actives have a fitted effect of over 55% in size
Target sequence (P08659 whole entry, looked up): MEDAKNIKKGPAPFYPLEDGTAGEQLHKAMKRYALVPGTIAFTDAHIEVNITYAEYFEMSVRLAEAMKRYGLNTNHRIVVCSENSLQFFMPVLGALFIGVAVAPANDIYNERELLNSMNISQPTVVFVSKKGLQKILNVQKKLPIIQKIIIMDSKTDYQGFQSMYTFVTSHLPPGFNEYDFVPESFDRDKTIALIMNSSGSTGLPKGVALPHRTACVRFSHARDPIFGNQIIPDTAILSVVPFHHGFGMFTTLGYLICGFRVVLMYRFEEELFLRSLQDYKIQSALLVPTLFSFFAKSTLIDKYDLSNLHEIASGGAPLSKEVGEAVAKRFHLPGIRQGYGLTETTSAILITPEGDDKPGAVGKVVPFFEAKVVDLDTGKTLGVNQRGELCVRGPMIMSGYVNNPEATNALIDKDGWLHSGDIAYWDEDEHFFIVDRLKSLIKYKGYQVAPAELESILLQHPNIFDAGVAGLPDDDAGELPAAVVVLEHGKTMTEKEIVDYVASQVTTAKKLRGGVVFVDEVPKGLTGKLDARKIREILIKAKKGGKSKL
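Biochemical qHTS of compounds, final roughly 60 µM downward over six points, against 10 nM purified firefly luciferase using Km concentrations of substrates (10 uM D-luciferin, 10 uM ATP) in Tris acetate pH 7.5 buffer; luminescence output.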
A number is an active result; i = inactive; ? = inconclusive; nt = not tested or not shown; ! = not confirmed by another sample; [ ] = dose if it differs, or a comment. The call rests on the fitted dose curve; in most records, active means well fitted curve in the direction sought with a large enough effect; inconclusive means small, poorly fitted or top-dose-only effect, or another doubt; inactive means no such curve, though single readings can be large; an effect the other way counts as inactive or inconclusive.

SMILES | SMN2 splice enh | Rab9 prom act | ELG1 genotoxic | NPC1 prom act | FLuc counter
Cc1nc(C)c(-c2csc(Nc3ccc(C(=O)O)c(O)c3)n2)s1 | nt | i | i | i | 12µM
Cc1nc(-c2ccc(S(=O)(=O)N3CCN(c4cccc(C(F)(F)F)c4)CC3)cc2)co1 | nt | nt | nt | nt | i
CC(C)c1ccc2oc3nc(N)c(C(=O)O)cc3c(=O)c2c1 | nt | 0.5µM | nt | 0.32µM | 0.43µM
COc1ccc(NC(=O)c2cc(C3CC3)on2)c(OC)c1 | 20µM | ? | 18.4µM | ? | ?
Cc1nnc(NC(=O)c2ccc(N3CCCC3=O)cc2)s1 | nt | 2.24µM | ? | ? | 23.9µM
O=C(NCCc1ccccc1)c1n[nH]c2ccccc12 | 11µM | 3.5µM | ? | 2.5µM | 11µM
Cc1cc(N2CCOCC2)n2ncc(-c3ccccc3)c2n1 | 2.2µM | 0.71µM | 0.18µM | 0.56µM | 0.34µM
COC(=O)C1CCN(c2csc3ccc(Cl)cc3c2=O)CC1 | nt | nt | nt | nt | 7.57µM
CS(=O)(=O)Nc1ccccc1C(=O)Nc1ccc2c(c1)OCCO2 | i | i | ? | i | 12µM
O=C(Nc1cccc(C(F)(F)F)c1)c1cc2nc(-c3ccc4c(c3)OCO4)cc(C(F)(F)F)n2n1 | i | nt | nt | nt | i
Oc1ccc(/C=N/Nc2ccc(C(F)(F)F)cn2)c(O)c1 | nt | i | ? | i | 12µM
O=c1oc2ccccc2c2c1C1O[C@](c3ccsc3)(Cc3ccccc31)O2 | nt | i[1.84 µM] | nt | i[1.84 µM] | i[11.5 µM]
Cc1ccc(-n2c(C)cc(C(=O)COC(=O)c3ccc[nH]c3=O)c2C)cc1C | 7.1µM | ? | ? | ? | 6µM
O=C(NCCc1ccccc1)c1cnc2n(c1=O)CCS2 | ? | 2.2µM | ? | ? | ?
COc1ccc(NC(=O)c2coc(=O)c3ccccc23)cc1OC | ? | nt | nt | nt | i
Nc1ccc(N)c([N+](=O)[O-])c1 | i | nt | nt | nt | nt
CC(=O)c1cccc(N=Cc2c(O)ccc3ccccc23)c1 | nt | i | i | i | ?
COc1ccc(/C(C)=N\O)cc1OC | nt | i | i | i | i
O=c1c2cccnc2[nH]c(=S)n1CCCN1CCN(c2ccc(F)cc2)CC1 | 7.94µM | i | i | i | i
COc1cc(/C=C2\OC(=O)c3c(OC)cccc32)ccc1O | i | ? | 10.3µM | ? | 3.38µM
COc1ccc([C@H]2c3cc(OC)c(OC)cc3C[C@@H](C)[C@@H]2C)cc1OC | i | nt | nt | nt | nt
CCC(C)C(=O)OC1CCC=C2C=CC(C)C(CCC3CC(O)CC(=O)O3)[C@@H]21 (some centres not stated) | i | nt | nt | nt | nt
O=C(N/N=C/C1CC2CCC1C2)c1ccc2c(c1)OCO2 (configuration not stated) | i | i | i | i | 13.5µM
CC(CN1CCOCC1)OC(=O)c1ccc2c(c1)OCCO2 (configuration not stated) | i | 2.2µM | ? | ? | 27µM
CC(C)(C)OC(=O)N1CCC(c2c(C(=O)N3CCN(C(=O)c4ccco4)CC3)cnn2-c2ccc(Cl)cc2)CC1 | nt | nt | nt | nt | i
SMILES | SMN2 splice enh | Rab9 prom act | ELG1 genotoxic | NPC1 prom act | FLuc counter
Cc1ccc2ccc3cc(C(=O)Nc4ccc(C)c(F)c4)nc3c2[nH]1 | nt | nt | nt | nt | i
NC(=Nc1ccccc1)NC(=O)c1nc(Cl)c(N)nc1N | 14µM | ? | nt | ? | nt
COc1cccc(/C=N/NC(=O)CNC(=O)CCc2ccccc2)c1O | nt | i | ? | i | 9.5µM
CCCN1CCN(CC(=O)Nc2nnc(CC)s2)CC1 | nt | i | i | i | i
CCN1CCN(Cc2ccc(NC(=O)c3cc(NC(=O)N4CCNC4=O)cc(OC)c3)cc2C(F)(F)F)CC1 | nt | i | i | i | i
CCCc1ccc(Oc2cc(Cl)nc(N)n2)cc1 | i[1.84 µM] | ? | i | i | i
C/C(=C\C(=O)c1ccc(C)cc1)Nc1cccc(O)c1 | ? | 0.63µM | ? | 2.8µM | 0.85µM
COc1ccc(-n2nc(C(=O)NCC(=O)N3CCCCC3)c3ccccc3c2=O)c(OC)c1 | nt | ? | ? | i | 3.8µM
Oc1ccc(Nc2nc(-c3ccc(Cl)cc3)cs2)cc1 | i | nt | nt | nt | nt
COc1ccc(-c2csc(NC(=O)c3ccccc3F)n2)cc1 | nt | i | i | i | ?
Cc1ccc2c(c1)sc1nc(=O)n(-c3cccc(Cl)c3)c(=O)n12 | 11.2µM! | 1.58µM | ? | 1.58µM | i
O=C(N/N=C/c1ccc2c(c1)OCO2)c1ccc2ccccc2n1 | i | i | ? | i | 3µM
C/C(=N\NC(=O)COc1ccc(C(C)(C)C)cc1)c1ccccc1 | i | i | i | i | 11µM
Cc1cc(SCC#N)n2nc(C)c(-c3ccccc3)c2n1 | i | i | i | i | ?
O=C(Nc1ncccc1Cl)c1cc2ccccc2o1 | nt | 1.6µM | 7.3µM | 2µM | 5.4µM
Cc1ccc(-n2nc(CO)c(C(=O)NCCCc3ccccc3)n2)cc1C | i | nt | nt | nt | 5.4µM
Oc1ccc2ccccc2c1/C=N/c1nccs1 | i | i | i | i | i
O=C(Nc1nnc(S(=O)(=O)Nc2ccccc2)s1)C1CCCCC1 | nt | i | i | i | 8.5µM!
CC(Oc1ccc(F)cc1)C(=O)Nc1nc(-c2ccc(F)cc2)ns1 (configuration not stated) | i | nt | nt | nt | ?
CCc1ccc(NS(=O)(=O)c2ccc(C(=O)N(C)C)s2)cc1 | nt | nt | nt | nt | i
Cc1ccc(Nc2cc(C)c3c(O)cccc3n2)cc1C | nt | ? | ? | ? | 9.5µM
COCCn1c(N)c(Sc2ccccc2[N+](=O)[O-])c(=O)[nH]c1=O | nt | i | i | i | i
Cc1ccn2c(Nc3ccccc3)c(-c3c[nH]c4ccccc34)nc2c1 | 11µM | nt | nt | nt | i
COc1ccc(C(=O)CNc2ccccc2Br)cc1 | nt | ? | ? | ? | 7.57µM
O=C(Nc1ccc(N2CCCCC2)c(Cl)c1)c1ccc2c(c1)OCCO2 | i | i | ? | i | 5.4µM
SMILES | SMN2 splice enh | Rab9 prom act | ELG1 genotoxic | NPC1 prom act | FLuc counter
COc1cccc2sc(NNC(=O)COc3ccccc3)nc12 | i | i | i | i | i
CCc1ccc(NC(=O)c2cc3ccccn3n2)cc1 | nt | nt | nt | nt | 1.9µM
O=C(Nc1cccnc1)c1ccccc1O | i | i | i | i | 15µM
Cc1nc(Cl)sc1C(=O)Nc1ccccc1Cl | nt | i | i | i | i
COc1ccc(OCC(=O)OC(C)CN2CCOCC2)cc1 (configuration not stated) | 2.8µM | i | i | i | i
Cc1ccc(C)c(Cn2c(=O)n(-c3ccc(Cl)cc3)c(=O)c3c(C)c(C)sc32)c1 | i | nt | nt | nt | i
CN1C(=O)/C(=C\c2ccco2)N=C1c1ccc(Cl)cc1Cl | nt | i | i | i | 17µM
O=C(/C=C/c1ccccc1Cl)c1ccc(O)cc1 | nt | i[1.84 µM] | i | i | 9.5µM
